As usually defined, the AC50 is the midpoint of the concentration-response curve, whichever way the signal moves.

The nature of assay [1]: ATG_XTT_Cytotoxicity: Cytotoxicity Assessment in the Attagene TRANS-FACTORIAL HepG2 Assay (AID 2283584). Summed up:
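XTT readout of cell number in transfected HepG2 cells, 24 h post-dosing; DMSO serves as negative control and baseline, with activity taken as loss of viability signal.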

Assay [2] can be described thus: TOX21_p53_BLA_p2_viability: Viability Assessment in the Tox21 HCT-116 p53 Agonism Beta-lactamase Assay, Phase 2 (AID 2283591).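 Also: actives lower the ATP signal meaning cytotoxicity.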 Summed up: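 HCT116 p53-bla cells, 4000/well, dosed after 5 h plating (217-fold dilution of DMSO stocks) and incubated 16 h at 37C. Viability taken as cellular ATP by CellTiter-Glo luminescence after 30 min RT; signal loss marks cytotoxicity.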

The target of assay [3] is Cellular tumor antigen p53 (Homo sapiens) (UniProt P04637). The experiment in a line: TOX21_p53_BLA_p2_ratio: Tox21 HCT-116 p53 Agonism Beta-lactamase Assay, Ratio, Phase 2 (AID 2283592). Summed up:
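Readout: blue/green (460/530 nm) FRET emission ratio after 2 h CCF4-AM loading at room temperature, excitation 405 nm. HCT116 p53 bla cells, 16 h compound exposure at 37C, 5% CO2; agonist direction fitted against DMSO baseline.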

Assay [4] can be described thus: TOX21_p53_BLA_p3_viability: Viability Assessment in the Tox21 HCT-116 p53 Agonism Beta-lactamase Assay, Phase 3 (AID 2283593).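 Also: cells exposed to compound for 16 h before reading.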 The gist of the method: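 HCT116 cells, 4000/well, dosed 5 h after plating by pin transfer (217-fold dilution from DMSO stock) and incubated 16 h at 37C, 5% CO2. Viability read as ATP luminescence with CellTiter-Glo after 30 min at room temperature.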

Assay [5] concerns the target Cellular tumor antigen p53 (Homo sapiens) (UniProt P04637). Kind of assay: TOX21_p53_BLA_p3_ratio: Tox21 HCT-116 p53 Agonism Beta-lactamase Assay, Ratio, Phase 3 (AID 2283596). Summed up:
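Cells were seeded at 4000/well, rested 5 h at 37C, then dosed with DMSO compound solutions (217-fold dilution) for 16 h. CCF4-AM substrate was loaded for 2 h at room temperature, and the 460/530 nm emission ratio was fitted for gain of signal versus DMSO.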

The target is the same in assay [6]. Kind of assay: TOX21_p53_BLA_p5_ratio: Tox21 HCT-116 p53 Agonism Beta-lactamase Assay, Ratio, Phase 5 (AID 2283599). The gist of the method: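 HCT-116 p53-bla cells (4000/well) plated 5 h, dosed with compound (217-fold DMSO dilution) for 16 h at 37 C; CCF4-AM substrate 2 h at room temperature. Activity is the 460/530 nm emission ratio (405 nm excitation), fitted in gain-of-signal direction versus DMSO.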

For assay [7] the target is unchanged. The experiment in a line: TOX21_p53_BLA_p4_ratio: Tox21 HCT-116 p53 Agonism Beta-lactamase Assay, Ratio, Phase 4 (AID 2283601). Summed up:
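HCT-116 p53 beta-lactamase reporter cells (4000/well) preincubated 5 h, then compound (217-fold dilution of DMSO stock) for 16 h at 37C. CCF4-AM substrate added 2 h at room temperature; 460/530 nm emission ratio fitted upward versus DMSO.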

Assay [8] is described as follows: TOX21_p53_BLA_p4_viability: Viability Assessment in the Tox21 HCT-116 p53 Agonism Beta-lactamase Assay, Phase 4 (AID 2283597).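 Also: hits lower the luminescence signal meaning cytotoxicity.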 The gist of the method: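 ATP content by CellTiter-Glo luminescence, 30 min RT, read after the beta-lactamase ratio step. Cells: HCT116, 4000/well, compound added after 5 h, exposure 16 h at 37C. Signal loss = reduced viability.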
Assay [9] in a line: TOX21_p53_BLA_p5_viability: Viability Assessment in the Tox21 HCT-116 p53 Agonism Beta-lactamase Assay, Phase 5 (AID 2283600). The gist of the method: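 ATP luminescence (CellTiter-Glo, 30 min, RT) served as the viability read-out, with loss of signal indicating cytotoxicity. Compounds in DMSO were pinned at a 217-fold dilution onto 4000 cells/well and incubated 16 h, 37C.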

Results filed as inconclusive are left out. Activity calls are given as the source filed them. The calls were made as follows: active = hit-call score of the fitted dose curve at least 0.9, where 1 is the maximum; inconclusive = response in the unintended direction; inactive = score below 0.9.

Sequence of Cellular tumor antigen p53 (Homo sapiens) (P04637 whole entry, looked up): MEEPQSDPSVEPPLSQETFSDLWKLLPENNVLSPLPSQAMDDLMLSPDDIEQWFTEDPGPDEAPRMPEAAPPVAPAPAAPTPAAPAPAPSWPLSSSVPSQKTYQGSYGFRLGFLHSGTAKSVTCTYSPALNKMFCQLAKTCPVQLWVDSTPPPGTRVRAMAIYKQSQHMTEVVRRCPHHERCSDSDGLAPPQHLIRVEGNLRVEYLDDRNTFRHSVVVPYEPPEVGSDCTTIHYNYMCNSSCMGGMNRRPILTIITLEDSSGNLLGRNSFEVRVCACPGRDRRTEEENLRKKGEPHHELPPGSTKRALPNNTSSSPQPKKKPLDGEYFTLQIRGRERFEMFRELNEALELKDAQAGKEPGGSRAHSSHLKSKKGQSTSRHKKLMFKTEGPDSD

On to `CC(C)=CCCC(C)=CC#N`, for which the outcome in [1], in assay [2], in assay [3], in assay [4], in [5] and in assay [6] was inactive. In addition, the result in assay [7] was inactive.
In the case of `CC(C)(C)NC(=O)[C@H]1CC[C@H]2[C@@H]3CC[C@H]4NC(=O)C=C[C@]4(C)[C@H]3CC[C@]12C`, the result in [1], in assay [2], in assay [3], in assay [4], in assay [5] and in assay [8] was inactive. Further, the result in [9] was inactive.
Turning to `CC(C)CC(=O)OCc1ccccc1`, the compound was called inactive in [1], in assay [2], in assay [3], in assay [4], in [8] and in [6]. Besides, the result in [9] and in assay [7] was inactive.
Turning to `C=C(C)OC(C)=O`, the call in assay [1], in [2], in assay [3], in assay [4], in assay [8] and in assay [6] was inactive. Also, the result in assay [9] and in assay [7] was inactive.
Consider `O=C(O)c1cc(O)c2ccccc2c1O`, for which the call in [1], in assay [2], in assay [3], in assay [4], in [6] and in assay [9] was inactive. For the same compound, in assay [7], the result was inactive.
For `CC1OC(=O)C(C)OC1=O` (stereo not given), the compound was classed as inactive in [1], in [2], in [3], in assay [4], in [5] and in assay [9].
For `CC1(C)[C@@H]2CC[C@@]1(C)C(=O)C2`, the result in assay [1], in [2], in [3], in [4], in assay [8] and in [6] was inactive. Moreover, the compound was called inactive in assay [9] and in [7].
On to `CC(C)OC(=O)c1ccccc1`, for which the outcome in assay [1], in [2], in [3], in assay [4], in assay [5] and in [6] was inactive. The result in [7] was inactive.
In the case of `c1ccc2c(c1)[nH]c1ccccc12`, the call in assay [1], in assay [2], in [3], in assay [4], in assay [6] and in assay [9] was inactive. Moreover, the result in assay [7] was inactive.
For `CCCCCCCCCCCCCC(=O)OC(C)C`, the result in assay [1], in [2], in [3], in assay [4], in assay [8] and in assay [6] was inactive. The call in assay [9] and in assay [7] was inactive.
As to `CC(=O)CCC=C(C)C`, the result in assay [1], in [2], in assay [3], in assay [4], in [5] and in assay [6] was inactive. In addition, the compound was classed as inactive in assay [9] and in assay [7].
Regarding `CCOC(=O)/C=C\C(=O)OCC`, the compound was classed as inactive in assay [1], in [2], in assay [3], in [4], in assay [5] and in assay [6]. The compound was classed as inactive in assay [9] and in assay [7].
On to `Oc1ccccc1Cc1ccccc1O`, for which the compound was called inactive in assay [1], in [2], in assay [3], in assay [5], in assay [8] and in assay [7].
For `CC(C)CCCCCOC(=O)CS`, the call in assay [1], in [2], in assay [4], in [8], in assay [6] and in [9] was inactive.
Consider `CC1=C(O)C(=O)C(C)O1` (stereo not given), for which the compound was classed as inactive in assay [1], in assay [2], in assay [3], in [6], in [9] and in assay [7].
As to `CCCCCOC(=O)CCCCC`, the compound was called inactive in assay [1], in assay [3], in assay [4], in assay [5] and in assay [8].
In the case of `CCCCOC(=O)C(C)CC` (stereo not given), the compound was called inactive in [1], in assay [2], in assay [3], in [8], in [6] and in assay [9]. Besides, the outcome in [7] was inactive.
As to `CC(=O)OC(C)c1ccccc1` (stereo not given), the outcome in assay [1], in assay [2], in assay [3], in [5], in [6] and in assay [9] was inactive. In [7], the result was inactive.
For the compound `c1ccc2cnccc2c1`, the compound was called inactive in assay [1], in [2], in [4] and in assay [7].
For the compound `CCCCC(CC)COC(=O)/C=C/c1ccc(OC)cc1` (stereo not given), the compound was classed as inactive in assay [1], in [2], in [4], in assay [8] and in [9].
Take `C=C(C)C1CC=C(C)CC1` (stereo not given): the outcome in assay [1], in assay [2], in assay [4], in [8], in [6] and in [9] was inactive. In assay [7], the result was inactive.
Take `C=C(C)C(=O)OCCCCCCCCCCCC`: the compound was called inactive in [1], in [2], in assay [3], in assay [8], in assay [6] and in assay [9]. Also, in [7], the outcome was inactive.
On to `CCCCOCC(C)O` (stereo not given), for which the outcome in [1], in [2], in assay [3], in assay [6] and in [9] was inactive.
For the compound `CCOC(=O)c1ccc(C)cc1`, the call in assay [1], in assay [2], in assay [4], in assay [5] and in assay [7] was inactive.
As for `C=CC(C)(CCC=C(C)C)OC(=O)C=Cc1ccccc1` (stereo not given), the compound was classed as inactive in assay [1], in assay [2], in assay [4], in assay [5], in [8] and in assay [9].
As to `CC(C)C(=O)OCCOc1ccccc1`, the compound was classed as inactive in assay [1], in [2], in [3], in assay [5], in assay [6] and in assay [9]. In addition, the result in assay [7] was inactive.
On to `O=S(=O)(O)c1ccc(Nc2nc(Nc3ccc(C=Cc4ccc(Nc5nc(Nc6ccc(S(=O)(=O)O)cc6)nc(N(CCO)CCO)n5)cc4S(=O)(=O)O)c(S(=O)(=O)O)c3)nc(N(CCO)CCO)n2)cc1`, for which the result in assay [1], in [2] and in assay [3] was inactive. The AC50 in assay [5] was 41.3 µM (active); in assay [6], 42.6 µM (active); in [7], 37.1 µM (active).
Take `COC(C=C(C)CCC=C(C)C)OC`: the call in [1], in assay [2], in assay [3], in assay [5], in [6] and in [9] was inactive. For the same compound, the result in assay [7] was inactive.
As for `CC(Cl)COP(=O)(OCC(C)Cl)OCC(C)Cl` (stereo not given), the compound was classed as inactive in assay [1], in [2], in assay [4], in [8] and in [6].

For the origin of these results see PubChem BioAssay (EPA / NIEHS).
